# This excerpt belongs to a sample that is enriched for hits.
# 12-LOX inh: Primary qHTS assay for inhibitors of human arachidonate 12S-lipoxygenase (ALOX12): Round 2; Polyunsaturated fatty acid lipoxygenase ALOX12 (Homo sapiens), P18054; purified 12hLO, xylenol orange hydroperoxide absorbance; Potency, µM (doses to about 108 µM), for inactives: at the highest dose activity change, negative = inhibition, most hits filed as inhibitors; hit rate 1.1% among 580,000; AID 1671190, 2021; note: potency is the fitted concentration of half-maximal effect
# Target sequence (P18054 whole entry, looked up): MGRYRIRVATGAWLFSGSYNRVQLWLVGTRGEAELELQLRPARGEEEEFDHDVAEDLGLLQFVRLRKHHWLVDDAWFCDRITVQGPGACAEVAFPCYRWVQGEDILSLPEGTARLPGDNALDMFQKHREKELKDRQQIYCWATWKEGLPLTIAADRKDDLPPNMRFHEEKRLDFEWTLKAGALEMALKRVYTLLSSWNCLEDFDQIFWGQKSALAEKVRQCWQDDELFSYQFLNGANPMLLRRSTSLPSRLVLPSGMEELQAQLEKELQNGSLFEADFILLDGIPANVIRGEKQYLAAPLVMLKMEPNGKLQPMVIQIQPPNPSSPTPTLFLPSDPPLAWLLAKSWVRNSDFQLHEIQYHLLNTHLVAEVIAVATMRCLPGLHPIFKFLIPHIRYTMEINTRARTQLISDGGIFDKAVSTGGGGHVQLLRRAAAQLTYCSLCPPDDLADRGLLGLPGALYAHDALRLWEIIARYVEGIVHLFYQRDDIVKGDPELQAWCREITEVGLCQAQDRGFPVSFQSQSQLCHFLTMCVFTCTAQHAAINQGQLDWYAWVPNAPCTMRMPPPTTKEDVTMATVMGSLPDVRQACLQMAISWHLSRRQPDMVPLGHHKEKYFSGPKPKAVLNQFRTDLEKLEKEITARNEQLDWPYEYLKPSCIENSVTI
#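 Purified human 12hLO at 150 nM in 25 mM Hepes, 0.01% Triton X-100, pH 7.0, preincubated 15 min at room temperature with compound. Reaction started with 40 uM arachidonic acid, 30 min at room temperature. Hydroperoxide measured by Fe-xylenol orange, 573/405 nm absorbance ratio.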
# IL-1B inflam inh: qHTS for Inhibitors of Inflammasome Signaling: IL-1-beta AlphaLISA Primary Screen; AID 743279, 2014; THP-1 LPS/ATP IL-1B secretion, AlphaLISA, 16 h; hits give low values; activity change, % at 57.5 µM; hit rate 4.7% among 360,000; in the data active = activity change below about -50%; inconclusive = mostly about -30% to -49%
#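 THP-1 cells pretreated 1 hr with compounds (up to 57.5 uM final), then stimulated with LPS (250 ng/mL final) plus ATP (1.25 mM final); secreted IL-1B measured by AlphaLISA after 16 hr, decreased signal indicating inhibition.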
# TDP1 cell CPT: qHTS for Inhibitors of human tyrosyl-DNA phosphodiesterase 1 (TDP1): qHTS in cells in presence of CPT. chicken DT40 Tdp1-/-;hTDP1 cells + 20 nM CPT, ATP luminescence, 48 h. Potency, µM (titrated, usually from 46.2 µM), inactives show top-dose activity change, negative = growth inhibition, actives largely listed as inhibitors. hit rate 12% among 420,000. AID 686979, 2013; note: potency is the fitted concentration of half-maximal effect; nearly all actives have a fitted effect of over 55% in size
#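 Cell growth measured by CellTiter-Glo luminescence after a minimum 48 h, 37 C compound exposure with 20 nM CPT in Tdp1-knockout DT40 cells stably expressing hTDP1, seeded 400/well; qHTS titration format.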
# HT1080-NT tox: qHTS for induction of synthetic lethality in tumor cells producing 2HG: qHTS for the HT-1080-NT fibrosarcoma cell line. HT-1080-NT fibrosarcoma viability, CellTiter-Glo ATP luminescence, 48 h. Potency, µM (series often up to 46.1 µM), for the others: at the highest dose activity, negative = less viability, actives largely listed as cytotoxic. hit rate 1.6% among 360,000;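 note: NT is the 2HG producing partner of a matched IDH1 knockdown line; potency is the fitted concentration of half-maximal effect; 0% = DMSO-treated cells and -100% = media-only wells without cells; nearly all actives have a fitted effect of over 55% in size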
#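 Fibrosarcoma NT cells, 750 per well in 5% FBS RPMI, were exposed to compound for 48 hours. Viability: CellTiter-Glo luminescence.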
# DT40 TDP1 no CPT: qHTS for Inhibitors of human tyrosyl-DNA phosphodiesterase 1 (TDP1): qHTS in cells in absence of CPT | DT40 Tdp1-/- hTDP1 cells, no CPT, ATP luminescence, 48 h | Potency, µM (highest dose often 46.2 µM), inactives show at the top dose activity change, negative = growth inhibition, most hits filed as inhibitors | AID 686978, 2013 | hit rate 15% among 420,000; note: potency is the fitted concentration of half-maximal effect; nearly all actives have a fitted effect of over 55% in size
#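 Chicken DT40 Tdp1-/- cells complemented with human TDP1, screened without camptothecin (DMSO vehicle only), 400 cells/well. Compounds pin-transferred, cells incubated at 37 °C for at least 48 hr. Growth read as ATP-dependent luminescence (CellTiter-Glo, 30 min at RT).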
# HT1080 IDH1KD tx: qHTS for induction of synthetic lethality in tumor cells producing 2HG: qHTS for the HT-1080-IDH1KD cell line | HT-1080 IDH1 knockdown viability, ATP luminescence, 48 h | Potency, µM (highest dose often 46.1 µM), for the others: at the top dose activity, negative = toxicity, usual class: cytotoxic | hit rate 2% among 360,000 | AID 686971, 2013;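 note: potency is the fitted concentration of half-maximal effect; 0% = DMSO wells and -100% = cell-free medium wells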
#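 % activity derives from luminescence (CellTiter-Glo), normalised to DMSO and no-cell wells. HT-1080-IDH1KD cells, 750/well, had 48 h compound exposure at 37 °C.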
# * = called active by the depositor; ? = inconclusive; · = no result given; [ ] = dose if it differs, or a comment. Unless noted, calls come from the whole dose curve; as a rule, active = well fitted curve in the direction sought with a large enough effect; inconclusive = small, poorly fitted or top-dose-only effect, or another doubt; inactive = no such curve, though single readings can be large; an effect the other way counts as inactive or inconclusive. Unless noted, % is set by controls: 0 for no effect and ±100 for the full control effect.
SMILES,12-LOX inh,IL-1B inflam inh,TDP1 cell CPT,HT1080-NT tox,DT40 TDP1 no CPT,HT1080 IDH1KD tx
CCOC(=O)c1cn(C2CN(C(=O)Cc3ccccc3F)C2)nn1,64%,·,·,·,·,·
COc1ccc2[nH]c3c(c2c1)CCN1C(=O)C(CC(=O)NCCN2CCOCC2)C[C@H](C(=O)N2CCCCC2)[C@@]31CCc1ccccc1 (stereo not given in full),0%,3,?,13%,?,5%
Cc1cc(C)n(C(=O)c2cn(C)nc2S(=O)(=O)N2CCN(c3cc(Cl)ccc3C)CC2)n1,-29%,·,·,·,·,·
C[C@@H]1CN([C@@H](C)CO)C(=O)CCCn2nncc2CO[C@@H]1CN(C)C(=O)Nc1ccc2c(c1)OCO2,0%,3,-1%,5%,3%,4%
Cc1ccccc1NC(=O)c1c(C)oc2ccc(O)c(CN3CCOCC3)c12,?,·,21µM*,·,23µM*,·
CCn1c(SCC(=O)N/N=C(\C)c2ccncc2)nnc1-c1ccc(C)cc1,159%,1,-22%,10%,?,9%
O=C(C1CCCN(C2CCN(c3ncnc4sccc34)CC2)C1)N1CCCC1 (stereo not given),26%,·,·,·,·,·
Cc1cc(Nc2ccc(F)cc2)c2ccccc2n1,-17%,1,?,-7%,?,-8%
c1ccc(CNc2nc3ccccc3[nH]2)cc1,11%,-60*,?,?,18µM*,-2%[9.24 µM]
COc1ccc(-c2cc3ccc(O)cc3oc2=O)c(OC)c1,7%,·,·,·,·,·
COc1ccc(-c2ccc(-c3cc(=O)oc4cc(OC)c(OC)c(OC)c34)cc2)cc1OC,13%,17,18µM*,-4%,15µM*,-12%
CSc1cc(C)c(OCC(=O)Nc2c(C)nn(C)c2C)c(C)c1,-23%,0,15µM*,-6%,?,-4%
COC(=O)[C@@]1(Cc2ccc(F)cc2)[C@H]2c3cc(C(=O)N4CCCC4)n(Cc4ccc(C)o4)c3C[C@H]2CN1C(=O)c1ccccc1,-22%,-87*,?,?,?,21µM*
O=C(Nc1cc(SCCO)cc([N+](=O)[O-])c1)c1ccco1,23%,-4,-5%,1%,?,-3%
Nc1ncn([C@H]2C[C@H](O)[C@@H](CO)O2)c(=O)n1,?,4,0.041µM*,1%,0.1µM*,5%
CC1(Cc2ccc(C(F)(F)F)o2)C(=O)Nc2ccc(-c3cccc(C(F)(F)F)c3)cc21 (stereo not given),?,-9,15µM*,?,12µM*,?
Cc1ccccc1C(=O)N1CCN(c2ccc(NC(=O)c3ccc(OC(C)C)cc3)cc2)CC1,-6%,·,·,·,·,·
CCOc1ccccc1N1CCN(CC(=O)Nc2ccnn2C2CCCC2)CC1,5%,4,13µM*,-1%,?,-3%
C[C@@H](OC(=O)c1[nH]cnc1C(=O)NCc1ccc(CNC(=O)OC(C)(C)C)cc1)c1ccccc1,?,-21,21µM*,?,16µM*,?
Cc1cccc(NC(=O)C2CCC(CNS(=O)(=O)c3ccc(Br)s3)CC2)c1 (stereo not given),-25%,·,26µM*,·,16µM*,·
CCCc1c(C)nc2ccc(Cl)cc2c1-c1ccccc1,1.8µM*,·,·,·,·,·
Cc1cccc(-n2nnnc2S(C)(=O)=O)c1,-5%,·,1.2µM*,·,0.73µM*,·
COc1ccc(S(=O)(=O)Nc2ccc3c(c2)n(C)c(=O)n3C)cc1F,-20%,-14,23µM*,?,?,-18%
O=C(NNc1nc(N2CCOCC2)nc(N2CCOCC2)n1)c1ccccc1,3%,-1,?,8%,?,14%
COc1cccc(Nc2nc3ccccc3nc2NS(=O)(=O)c2ccc(F)cc2)c1,-13%,·,·,·,·,·
SMILES,12-LOX inh,IL-1B inflam inh,TDP1 cell CPT,HT1080-NT tox,DT40 TDP1 no CPT,HT1080 IDH1KD tx
Cc1ccc(C2CCN(C(=S)NC3CCCCC3)C2)cc1 (stereo not given),?,30,?,?,18µM*,?
COc1ccc(OC)c(-c2cc(C(=O)NC(C)c3ccccc3)no2)c1 (stereo not given),?,·,4.1µM*,·,4.1µM*,·
COc1ccc(NC(=O)C2(C)Cc3c(-c4cccc(C(F)(F)F)c4)ccnc3O2)cn1 (stereo not given),2%,68,5.2µM*,?,2.9µM*,?
Cc1cc(C)c(OCCNC(=O)c2ccccc2Sc2ccccc2C#N)c(C)c1,-12%,0,18µM*,-24%,?,-25%
COc1cccc(S(=O)(=O)Nc2ccc3c(c2)C(=O)N(C)C[C@H](OC)[C@H](C)CN(Cc2ccccc2F)[C@@H](C)CO3)c1,?,?,9.2µM*,?,8.2µM*,?
CCC(C)(C)NC(=O)c1cccc2c1CCN2C(=O)Nc1cccc(C)c1,-8%,·,·,·,·,·
Cc1ccccc1OCCn1cc(C(=S)N2CCN(C)CC2)c2ccccc21,?,?,?,-10%,15µM*,-11%
C[C@H](CO)N1C[C@H](C)[C@H](CN(C)Cc2ccncc2)Oc2ccc(NC(=O)Nc3ccc(C(F)(F)F)cc3)cc2CC1=O,-4%,-10,3.3µM*,?,4.6µM*,?
O=C(NCCOc1cccc2cccnc12)c1cccs1,-5%,-21,-8%,4%,-12%,9%
C=CCNC(=S)N/N=C(\C)c1ccccn1,?,-12,0.01µM*,?,0.018µM*,?
Cc1cc(-c2cc(C(=O)NCc3ccccc3)on2)nc(S(C)(=O)=O)n1,0%,-103*,7.3µM*,?,5.8µM*,?
COc1cccc(OC)c1C(=O)Oc1ccc2c(c1)O/C(=C\c1ccc(C(C)C)cc1)C2=O,48%,·,·,·,·,·
Cc1ccccc1Nc1c(-c2ccsc2)nc2c(C)cccn12,?,·,16µM*,·,21µM*,·
CC(OC(=O)c1cc2ccccc2cc1O)C(=O)Nc1ccc(S(N)(=O)=O)cc1 (stereo not given),-15%,0,-12%,-9%,-23%,-2%
Cc1nnc2c(N3CCN(c4ccccc4)CC3)nc3ccc(C(=O)c4ccccc4)cc3n12,-20%,·,7%,·,-11%,·

# From PubChem BioAssay
